Rows were chosen to be rich in hits. Some 2.4% of all compounds tested hit in one or more screens of this group.
D2 PAM-1: HTS Assay for Positive Allosteric Modulators of the Human D2 Dopamine Receptor: Primary Screen for Potentiators | D(2) dopamine receptor (Homo sapiens), P14416 | HEK293 T-REx D2, calcium flux, EC20 dopamine potentiation | potentiation, % at 10 µM | 340,000 tested, 0.34% active;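 active = potentiation over 3 SD above the plate norm, cut at about 30% in these data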; note: 0% is about no effect
Target sequence (P14416 whole entry, looked up): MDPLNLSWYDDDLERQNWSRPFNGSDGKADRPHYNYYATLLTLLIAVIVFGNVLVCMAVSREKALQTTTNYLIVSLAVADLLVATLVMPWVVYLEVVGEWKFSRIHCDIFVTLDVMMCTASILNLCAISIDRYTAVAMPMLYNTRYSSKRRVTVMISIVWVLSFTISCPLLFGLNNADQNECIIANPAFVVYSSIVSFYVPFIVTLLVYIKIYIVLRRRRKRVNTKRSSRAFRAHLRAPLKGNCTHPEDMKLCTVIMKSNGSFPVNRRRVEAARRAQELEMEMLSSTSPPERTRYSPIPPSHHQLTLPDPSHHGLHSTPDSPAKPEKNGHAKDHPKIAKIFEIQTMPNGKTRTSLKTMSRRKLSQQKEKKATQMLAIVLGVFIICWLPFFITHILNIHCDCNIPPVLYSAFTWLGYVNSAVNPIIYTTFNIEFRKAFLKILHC
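Potentiation of an EC20 dopamine calcium response is measured in a force-coupled, tetracycline-inducible Hek293 Trex D2 line. Compound-only kinetic reads over 180 s flag agonists before dopamine addition.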
D2 PAM-2: Beta-Arrestin HTS for Positive Allosteric Modulators of the Human D2 Dopamine Receptor: Potentiators. D(2) dopamine receptor (Homo sapiens), P14416. DiscoveRx D2 beta-arrestin cells, luminescence, 90 min; 100% = 57 uM dopamine signal. potentiation, % (no concentration beside the values). 360,000 tested, 0.23% active. AID 624464, 2012; in the data active = potentiation above about 50%; inconclusive = mostly about 30% to 49%
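PathHunter D2 cells, attached overnight at 37 deg C, received compound in DMSO plus dopamine at EC20 (50 nM final) for 90 min at 37 deg C. Beta-arrestin recruitment was read as luminescence after 1 h with detection reagent at ambient temperature.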
D2 antagonist: HTS Assay for Allosteric Antagonists of the Human D2 Dopamine Receptor: Primary Screen for Antagonists. 340,000 tested, 2% active. HEK293 TREx D2 cells, calcium flux, dopamine EC80. inhibition, % at 10 µM. D(2) dopamine receptor (Homo sapiens), P14416. AID 485344, 2010; in the data active = inhibition above about 30%; inactive = below that, where a call was filed; note: 0% is about no effect
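Inhibition of EC80 dopamine-driven calcium flux, recorded kinetically, defines activity here; cells are a tetracycline-induced HEK293 T-REx line expressing force-coupled D2.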
D2 ag-1: Beta-Arrestin HTS for Positive Allosteric Modulators of the Human D2 Dopamine Receptor: Agonists | 360,000 tested, 0.084% active | activation, % (test concentration not listed) | AID 624465, 2012 | DiscoveRx PathHunter D2 beta-arrestin, luminescence, 90 min; 100% = 57 uM dopamine signal; in the data active = activation above about 40%; inconclusive = between about 15% and that limit
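Agonist mode: compounds alone added to overnight-plated D2 PathHunter cells for 90 min at 37 C, with 57 uM final dopamine (EC100) defining full response. Beta-arrestin recruitment detected by chemiluminescent reagent, read after 1 h at ambient temperature.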
D2 ag-2: HTS Assay for Allosteric Agonists of the Human D2 Dopamine Receptor: Primary Screen for Agonists | D(2) dopamine receptor (Homo sapiens), P14416 | HEK293 T-REx D2 cells, calcium flux agonist mode | activation, % at 2 µM | 340,000 tested, 0.53% active | AID 485358, 2010;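 active = activation over 3 SD above normal in the single-dose calcium agonist read, cut at about 30% in these data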; note: 0% is about no effect
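In this primary screen, compounds producing a positive calcium signal within 180 s of addition to tetracycline-induced, force-coupled HEK293 Trex D2 cells are flagged; cells are dye-loaded with a no-wash calcium kit beforehand.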
D3 arrestin ag: qHTS of D3 Dopamine Receptor Agonist: D3 Dopamine Receptor B-arrestin Agonist Confirmatory Assay; shares compounds with D2 ag-2; 2,300 tested, 4% active; AID 720506, 2013; Potency, µM (doses to about 76.9 µM), inactives show at the highest dose activation, most hits filed as activators; DiscoveRx D3 beta-arrestin cells, luminescence, 90 min;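 note: potency is the fitted concentration of half-maximal effect; 100% = dopamine control response; nearly all actives have a fitted effect of over 70% in size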
D2 ag-3: qHTS of D3 Dopamine Receptor Agonist: D2 Dopamine Receptor B-arrestin Agonist Counterscreen; DiscoveRx PathHunter D2 beta-arrestin, luminescence, 90 min; response scale: percent relative to full dopamine signal; 2,300 tested, 5.9% active; shares compounds with D2 ag-2; Potency, µM (top dose mostly 76.9 µM), for inactives: at the highest dose activation, most hits filed as activators; note: potency is the fitted concentration of half-maximal effect; % of control where 0% means no effect; nearly all actives have a fitted effect of over 70% in size
Numbers without * were called inactive; ? = inconclusive; / = not tested or not shown; ! = not active in a repeat. Unless noted, calls come from the whole dose curve; as a rule, active = well fitted activation curve with a large enough effect; inconclusive = small, poorly fitted or top-dose-only effect; inactive = flat fitted curve, though single readings scatter.

SMILES | D2 PAM-1 | D2 PAM-2 | D2 antagonist | D2 ag-1 | D2 ag-2 | D3 arrestin ag | D2 ag-3
CCOC(=O)c1ccc(-c2c(-c3ccc(OC)cc3)oc(=O)c3cc(OC)c(OC)cc23)cc1F | / | 3 | / | 1 | / | -3% | -1%
Cc1cccc(N2C(=O)C3C4C=CC(CC4)C3C2=O)c1 (stereo not drawn) | 21 | 16 | 4 | -7 | 0 | / | /
COc1ccc(OC)c(NC(=O)Cn2c(=O)n(Cc3nc(C)no3)c(=O)c3ccccc32)c1 | 1 | / | / | / | / | / | /
OC(CSc1ccccc1Cl)CN1CCN(c2ccccc2F)CC1 (stereo not drawn) | -17 | 20 | 74* | ? | 63* | 45µM* | ?
Cc1ccc2c(CN3CCN(C(=O)c4ccc(F)cc4)CC3)cc(=O)oc2c1 | -7 | / | / | / | 0 | / | /
C=CCN=c1scc(-c2ccco2)n1/N=C/c1ccc(O)c(O)c1O | -34 | 101* | 88* | 90* | 74* | 40µM* | 35µM*
C[C@@H]1CN([C@H](C)CO)S(=O)(=O)c2ccc(-c3ccc(C#N)cc3)cc2O[C@H]1CN(C)C(=O)Nc1cc(F)ccc1F | / | / | / | 4 | / | / | /
NNC(=O)CCn1nnc2ccccc21 | -4 | -25 | / | 4 | / | -7% | -3%
O=C1c2cccc3cccc(c23)C(=O)N1c1ccc(O)cc1 | -2 | -1 | 4 | 3 | 0 | / | /
CCCCN(CC)CCNC(=O)c1cc2c(-c3ccc(Cl)cc3)nn(C)c2s1 | -22 | 57* | 72* | 75* | 44*! | ? | 25µM*
O=C(O)/C(=C\c1cccc(O)c1)c1ccc(S(=O)(=O)N2CCCC2)s1 | -5 | 6 | 42* | 0 | 25 | -5% | 8%
CCOC(=O)c1ccc(NS(=O)(=O)c2cc(Br)cc3c2N(C(C)=O)C(C)C3)cc1 (stereo not drawn) | -21 | / | / | / | 0 | / | /
CCOC(=O)c1c(C)sc(-c2c(-c3ccc4c(c3)OCCO4)[nH]c3c2c(=O)n(C)c(=O)n3C)c1O | 4 | / | / | / | -2 | / | /
CC(=O)N1c2ccc(S(=O)(=O)NCC3CCC(C(=O)NCCC(C)C)CC3)cc2CC1C (stereo not drawn) | -13 | / | / | / | / | / | /
O=C(CSc1ncn[nH]1)N1N=C2/C(=C/c3ccccc3)CCCC2C1c1ccccc1 (stereo not drawn) | -14 | 9 | 33* | 12 | 41* | 6% | ?
CC(=O)N1c2ccccc2C(C)CC12CCCCC2 (stereo not drawn) | 0 | -22 | 12 | -6 | 1 | / | /
Cc1cnc2c(c1SCC(=O)N(C)c1ccccc1)c(=O)n(C)c(=O)n2C | / | / | / | / | 0 | / | /
COc1cc(NS(=O)(=O)c2cc3[nH]c(=O)[nH]c3cc2C)cc(OC)c1OC | 13 | / | / | / | / | / | /
Cn1cc(Br)c(-c2cccc(NC(=O)CCCC(=O)O)c2)n1 | -3 | -6 | 9 | -2 | 0 | / | /
COc1ccccc1NC(=S)N1CCN(c2ccccn2)CC1 | / | -9 | / | 1 | / | -2% | 6%
Cc1cc(C)n2nc(C(=O)Nc3ccn(Cc4ccccc4C)n3)cc2n1 | 0 | -1 | -8 | 0 | 51* | 2% | -2%
CN(C(=O)c1ccc(NC(=O)Cc2ccc(NC(=O)C3CCN(C(=O)c4ccccc4)CC3)cc2)cc1)C1CC1 | 2 | -14 | -3 | -4 | 1 | -4% | -5%
S=c1[nH]c(-c2ccccc2)cn1/N=C/c1ccccc1Br | -5 | -47 | -12 | -2 | 0 | / | /
Cc1cccc(-n2c(N)cc(=O)nc2SCC(=O)Nc2ccc(F)cc2)c1C | 14 | / | / | / | 0 | / | /
O=C(CNc1cccc([N+](=O)[O-])c1)NCCCc1ccccc1 | -11 | -6 | 11 | -4 | 0 | / | /
SMILES | D2 PAM-1 | D2 PAM-2 | D2 antagonist | D2 ag-1 | D2 ag-2 | D3 arrestin ag | D2 ag-3
Clc1cccc(OCCN2CCCC2)c1 | -14 | -8 | 26 | 2 | 0 | / | /
COc1ccc2nc(/N=C(\N)NC(=O)C(C)(C)C)nc(C)c2c1 | -9 | -34 | 35* | -1 | 1 | -7% | 1%
COc1cn(CC(=O)Nc2cc(C)cc(C)c2)c(CN2CCCCC2)cc1=O | -2 | / | / | / | / | / | /
Cn1c(=O)c2c(nc3n(-c4ccc(O)cc4)c(-c4ccc(Br)cc4)cn23)n(C)c1=O | 0 | / | / | / | 1 | / | /
O=C(CCN1CCN(c2ccccc2)CC1)N/N=C/c1ccc([N+](=O)[O-])o1 | -18 | 6 | 70* | ? | 86* | 0% | 11µM*
CSc1ccc(/C=C/C(=O)OCC(=O)NC2CCCC2)cc1 | / | -11 | / | 1 | / | / | /
COc1ccccc1N1CCN(CCCNC(=O)Cn2ncc3c([nH]c4ccccc43)c2=O)CC1 | -26 | -34 | 90* | -5 | 27 | -24% | 7%
CC(=O)c1c(O)c2ccccc2n(C)c1=O | -5 | 0 | 10 | -4 | -2 | / | /
Cc1ccc(-c2nn(-c3ccccc3)cc2CO)cc1 | 17 | -3 | 2 | -2 | 0 | / | /
CCSc1nc2c(c(=O)[nH]1)C(C(C)C)C(C#N)=C(N)O2 (stereo not drawn) | 0 | 1 | -10 | -2 | 45* | -3% | -2%
CN(Cc1ccccc1)C(=O)c1ccc(NC(=O)Cc2cccc(NC(=O)C3CCCN(C(=O)C4CCC4)C3)c2)cc1 (stereo not drawn) | 8 | -14 | -4 | -3 | 1 | -3% | 6%
CCOC(=O)C1CCCN(CCC(=O)Nc2ccc(OC)cc2OC)C1 (stereo not drawn) | -27 | / | / | / | / | / | /
C/C=C(\C)CN1CCN(c2ccccc2F)CC1 | -11 | -9 | 65* | 11 | 38* | 3% | 19%
COc1cc(NC(=O)CCc2nnc3ccc(NCc4ccco4)nn23)cc(OC)c1 | 1 | 0 | 4 | -1 | 52* | 11% | 15%
CCCCN(CC)CCCNC(=S)Nc1ccc2nc(N3CCN(C)CC3)cc(C)c2c1 | -29 | -5 | 40* | 7 | 71* | 24% | 21%
CCCCN(C)C(=O)c1nc2ccccn2c1CN1CCN(c2ccccn2)CC1 | -25 | -11 | 5 | 1 | 53* | 29% | 11%
CCC(=O)N1CCc2cc(Br)cc(S(=O)(=O)N3CCN(c4cccc(Cl)c4)CC3)c21 | 13 | / | / | / | 1 | / | /

High-throughput results as filed in PubChem BioAssay.
